Measured values: PubChem BioAssay (NCATS)
Inconclusive results are not listed. Active and inactive are the calls of the source. Calls come from the whole dose curve; as a rule, active = well fitted curve in the direction sought with a large enough effect; inconclusive = small, poorly fitted or top-dose-only effect, or another doubt; inactive = no such curve, though single readings can be large; an effect the other way counts as inactive or inconclusive.

What was measured:
[1] = target: Glutathione peroxidase 1 (Homo sapiens) (UniProt P07203); assay: Primary qHTS Assay for Inhibitors of Recombinant Selenoprotein Glutathione Peroxidase 1 (GPX1) (AID 1845191); conditions: recombinant GPX1, GR-coupled NADPH fluorescence, 15 min; series mostly up to 27.7 µM; note: nearly all actives have a fitted effect of over 65% in size
Sequence of Glutathione peroxidase 1 (Homo sapiens) (P07203 whole entry, looked up): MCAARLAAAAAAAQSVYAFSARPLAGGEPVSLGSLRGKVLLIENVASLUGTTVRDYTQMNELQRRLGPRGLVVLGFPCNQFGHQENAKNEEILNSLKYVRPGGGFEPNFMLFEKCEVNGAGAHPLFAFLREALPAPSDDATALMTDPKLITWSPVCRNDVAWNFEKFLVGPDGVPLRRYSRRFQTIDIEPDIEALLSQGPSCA
How it was run: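 10 nM GPX1 + cpd, 30 min RT; start w/ 1 mM GSH, 0.5 mM cumene hydroperoxide, 0.5 mM NADPH, 100 nM GR, 0.01% BSA; buffer 50 mM Tris-HCl pH 7.5, 2 mM EDTA, 150 mM NaCl; Fl 340/450, 0 & 15 min.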

[2] = target: Phospholipid hydroperoxide glutathione peroxidase GPX4 (Homo sapiens) (UniProt P36969); assay: Primary qHTS Assay for Inhibitors of Recombinant Selenoprotein Glutathione Peroxidase 4 (GPX4) (AID 1845192); conditions: recombinant GPX4, GR-coupled NADPH fluorescence, 15 min; series mostly up to 27.8 µM; note: nearly all actives have a fitted effect of over 65% in size; for activity change, negative = inhibition: % is set by controls: 0 for no effect and ±100 for the full control effect
Sequence of Phospholipid hydroperoxide glutathione peroxidase GPX4 (Homo sapiens) (P36969 whole entry, looked up): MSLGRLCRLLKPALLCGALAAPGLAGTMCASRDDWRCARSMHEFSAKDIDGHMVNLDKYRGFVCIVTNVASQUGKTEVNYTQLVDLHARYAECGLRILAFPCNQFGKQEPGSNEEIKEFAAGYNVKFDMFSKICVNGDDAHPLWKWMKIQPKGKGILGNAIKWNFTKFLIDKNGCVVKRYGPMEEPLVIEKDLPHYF
How it was run: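 NADPH consumption, followed by fluorescence at 340/450 nm between 0 and 15 min, reports GPX4 activity via coupled glutathione reductase (100 nM). Enzyme 200 nM was pre-exposed to compound 30 min; 0.5 mM cumene hydroperoxide and 1 mM GSH served as substrates.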

[3] = target: Luciferin 4-monooxygenase (Photinus pyralis) (UniProt P08659); assay: Primary firefly luciferase (FLuc) qHTS assay for identification of artifact compounds. (AID 1845220); conditions: purified firefly luciferase, luminescence, 5 min; series mostly up to 54.1 µM; note: nearly all actives have a fitted effect of over 60% in size;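 for activity change, negative = inhibition: plate controls were DMSO vehicle for no effect and no enzyme for full effect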
How it was run: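 FLuc 10 nM; luciferin 10 uM; ATP 10 uM; Tris-acetate pH 7.6, Mg-acetate 10 mM; 15 min RT preincubation; 5 min reaction; luminescence.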

[4] = Primary fluorescence-based thiol-reactive (MSTI) qHTS assay for identification of artifact compounds. (AID 1845221); conditions: MSTI thiol-reactivity probe, 1 h; series mostly up to 53.8 µM; note: nearly all actives have a fitted effect of over 65% in size; note: potency is the fitted concentration of half-maximal effect;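 for activity change, negative = thiol reactive: thiol-reactive compounds lower the probe fluorescence signal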
How it was run: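 Curve-fitted percent inhibition (4-parameter Hill) derived from fluorescence, Ex 525/Em 598 nm, scaled with Acetyl-MSTI and MSTI; 1 h incubation at room temperature.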

CCCNCCOc1ccc(NC(=O)c2c[nH]c3c2C(=O)CCC3)cc1F
inactive: Potency [1] | Potency [2] | Potency [3] | Potency [4]

Cc1ccccc1NC(=O)Nc1ccc(CN2C(=O)N([C@@H](CC(C)C)C(=O)N[C@@H](CC(=O)O)c3ccccc3)C(=O)C2(C)C)cc1
inactive: Potency [1] | Potency [2] | Potency [3] | Potency [4]

COC(=O)CCC1(C)C(C(C)(C)O)C(O)CC2(C)Oc3c(C)c4c(c(OC)c3CC21)C(=O)OC4 (configuration not stated)
inactive: Potency [1] | Potency [2] | Potency [3] | Potency [4]

Cc1cc(-c2nncc3c(C(C)(C)C)c(OCc4ncnn4C)nn23)no1
inactive: Potency [1] | Potency [2] | Potency [3] | Potency [4]

CC(C)(CC(=O)N1CCCC1)NCC(=O)N1C[C@@H](F)C[C@H]1C#N
inactive: Potency [1] | Potency [2] | Potency [3] | Potency [4]

CC1=C(C)C(=O)OC(C(C)C2C(O)CC3C4C5OC5C5(O)CC(OC6OC(CO)C(OC7OC(C)C(O)C(O)C7O)C(O)C6O)CC(O)C5(C)C4CCC32C)C1 (configuration not stated)
inactive: Potency [1] | Potency [2] | Potency [3] | Potency [4]

Cc1occc(=O)c1O[C@@H]1O[C@H](CO[C@@H]2OC[C@](O)(CO)[C@H]2O)[C@@H](O)[C@H](O)[C@H]1O
inactive: Potency [1] | Potency [2] | Potency [3] | Potency [4]

COc1ccc(CCC(=O)O)c(O[C@@H]2O[C@H](CO)[C@@H](O)[C@H](O)[C@H]2O)c1
inactive: Potency [1] | Potency [2] | Potency [3] | Potency [4]

CC1=CC(=O)CC(C)(C)[C@@]1(O)/C=C/C(C)O[C@@H]1O[C@H](CO)[C@@H](O)[C@H](O)[C@H]1O (some centres not stated)
inactive: Potency [1] | Potency [2] | Potency [3] | Potency [4]

Cc1nc2ccccc2c(-c2ccc3c4c(ccnc24)CCO3)c1[C@H](OC(C)(C)C)C(=O)O
inactive: Potency [1] | Potency [2] | Potency [3] | Potency [4]

CC(CNS(=O)(=O)C(C)C)c1ccc(-c2ccc(C#N)cc2)cc1 (configuration not stated)
inactive: Potency [1] | Potency [2] | Potency [3] | Potency [4]

Nc1nc2c(nc(Sc3ccc(Cl)cc3)n2[C@@H]2O[C@@H]3COP(=O)(O)O[C@H]3[C@H]2O)c(=O)[nH]1
inactive: Potency [1] | Potency [2] | Potency [3] | Potency [4]

C=C1C(O)C(OC(=O)c2ccccc2)C2C(C)(C(=O)O)CCCC2(C)C1CC/C(C)=C\CO (configuration not stated)
inactive: Potency [1] | Potency [2] | Potency [3] | Potency [4]

Nc1ncnc2c1c(COc1cccc(Cl)c1)nn2C1CCOCC1
inactive: Potency [1] | Potency [2] | Potency [3] | Potency [4]

CCN=C1N[C@@H]2[C@@H](O)[C@H](O)[C@@H](CO)O[C@@H]2S1
inactive: Potency [1] | Potency [2] | Potency [3] | Potency [4]

C[C@]12CC/C(=N\OCC(=O)O)C=C1CC[C@@H]1[C@@H]2[C@@H](O)C[C@@]2(C)[C@H]1CC[C@]2(O)C(=O)CO
inactive: Potency [1] | Potency [2] | Potency [3] | Potency [4]

Cc1oc2nc3c(c(NC(=O)CN4CCCC4=O)c2c1C)CCCC3
inactive: Potency [1] | Potency [2] | Potency [3] | Potency [4]

COC(=O)C1=CO[C@@H](O[C@@H]2O[C@H](CO)[C@@H](O)[C@H](O)[C@H]2O)[C@H]2[C@@H]1C=C[C@]21C=C([C@H](C)OC(=O)/C=C/c2ccc(O[C@@H]3O[C@H](CO)[C@@H](O)[C@H](O)[C@H]3O)cc2)C(=O)O1
inactive: Potency [1] | Potency [2] | Potency [3] | Potency [4]

CC1(C)CC[C@]2(C(=O)O[C@@H]3O[C@H](CO)[C@@H](O)[C@H](O)[C@H]3O)CC[C@]3(C)C(=CCC4[C@@]5(C)CC[C@H](OC6OC(C(=O)O)C(OC7OC(CO)C(O)C(O)C7O)C(O)C6O)C(C)(C)C5CC[C@]43C)C2C1 (some centres not stated)
inactive: Potency [1] | Potency [2] | activity change, negative = inhibition [3] -0.627% [at 11.6 µM] | activity change, negative = thiol reactive [4] 280% [at 11.5 µM]

COc1ccc(-n2[nH]c3c(cnc4ccccc43)c2=O)cc1
active: Potency [4] 4740 nM
inactive: Potency [1] | Potency [2] | Potency [3]

CC[C@H]1OC(=O)[C@H](C)C(=O)[C@H](C)[C@@H](OC2O[C@H](C)C[C@H](N(C)C)[C@H]2O)[C@@H](C)C[C@@H](C)C(=O)/C=C/[C@]1(C)O (some centres not stated)
inactive: Potency [1] | Potency [2] | Potency [3] | Potency [4]

C=C1C2(C)CC3C4(C)C=CC(=O)OC(C)(C)C4CCC3(C)C1(C(=O)OC)C(=O)C(C)(O)C2=O (configuration not stated)
inactive: Potency [1] | Potency [2] | Potency [3] | Potency [4]

O=C(/C=C/c1ccc(O)c(O)c1)OC[C@H]1O[C@@H](OC2CCCCC2O)[C@H](O)[C@@H](O)[C@@H]1O (some centres not stated)
active: Potency [4] 1160 nM
inactive: Potency [1] | Potency [2] | Potency [3]
